This is part of a sample that, as a whole, favours compounds with a hit. Of some 83,000 tested, about 20% had one in any assay.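 Assay: single dose, 48 h. Readout: percent growth (0 = no net growth; negative = cell death). Active: <10.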 Activity calls are given as the source filed them.

This experiment relates to NCI-H522 lung. As to the kind of experiment: NCI-60 one-dose screen, 48 h (100 = growth as untreated, 0 = no growth, -100 = all killed). The conditions noted are these: 10 µM unless noted. The method, then:
Growth inhibition of the NCI-H522 human Non-Small Cell Lung tumor cell line is measured as a screen for anti-cancer activity. Cells are grown in 96 well plates and exposed to the test compound for 48 hours. Compounds are tested at a single concentration, which is 10^-5 M for most compounds. The reported endpoint is percent growth (GI% or GIPRCNT), where numbers from 0 - 100% represent growth inhibition, and numbers from -100% - 0 represent cell death. For example, a value of 40 represents 60% growth inhibition. A value of 0 means no net growth occurred over the course of the experiment. A value of -40 indicates 40% of cells at the beginning of the experiment died by the end of the experiment. A value of -100 means all cells are dead at the end of the experiment.
NCI-60 Human Tumor Cell Lines Screen was performed using the standard one-dose NCI protocol, which is described in more detail at https://dtp.cancer.gov/discovery_development/nci-60/default.htm.
Compounds with GIPRCNT values below 10 were considered active. Activity score was based on GIPRCNT using the following formula: […]
Score is 0 for GIPRCNT values of 100 or above, 50 for GIPRCNT values of 0, and 100 for GIPRCNT values of -100.
For the compound `O=C(O)CCCCCN1C(=O)/C(=C/c2ccc(O)c(O)c2)SC1=S`, the growth is 98% (inactive).

As to `COc1cc2cc(Oc3ccc(NC(=O)c4cccc(C(F)(F)F)c4)cc3)c(C)nc2cc1OCCN1CCCCC1`, the growth was 68.9% (inactive).

For the compound `COc1ccc(C(=O)/C=C/c2ccc(OCc3ccc(C)cc3)c(OC)c2)cc1OC`, the growth was 72.3% (inactive).

In the case of `COc1cc(/C=C/C(=O)c2ccc(C)cc2)ccc1Oc1nc(NCCO)nc(N2CCOCC2)n1`, the growth is 76.9% (inactive).

Consider `CC(C)(C)Nc1nc2c(OCCc3ccccc3)cccn2c1-c1ccc(Cl)cc1`, for which the growth is 3.18% (active).

`[Cl][Ru].c1ccc(-c2cc(-c3ccccn3)nc(-c3ccccn3)c2)cc1.c1ccc(-c2ccnc3c2ccc2c(-c4ccccc4)ccnc23)cc1`: the growth is -52.8% (active).

As to `Cc1ccc(CNS(=O)(=O)/N=C2\NC(=O)NC2=C(Cl)Cl)cc1`, the growth is 36.8% (inactive).

With `CS(=O)(=O)c1ccc(-n2cc(/C=C/C(=O)c3ccc(NC(=O)CO[N+](=O)[O-])cc3)c(-c3ccc(Cl)cc3)n2)cc1`, the growth was 103% (inactive).

In the case of `CC(C)NC(=O)c1cc(-c2ccc(NC(=O)Nc3ccc(N4CCOCC4)c(C(F)(F)F)c3)cc2)nc2cccnc12`, the growth is 87% (inactive).

`Cc1[nH]nc2ncc(C#Cc3cncc(C(=O)Nc4ccc(CN5CCN(C)CC5)c(C(F)(F)F)c4)c3)cc12`: the growth is 47.8% (inactive).

Regarding `O=C(CN1CCOCC1)NNc1ncnc2ccccc12`, the growth was -61% (active).

With `NS(=O)(=O)c1ccc(Nc2nc(Nc3ccccc3)nc(-n3nc(-c4ccccc4)cc3-c3ccccc3)n2)cc1`, the growth was 58.5% (inactive).

On to `N#Cc1c(-c2ccc(Cl)cc2)nc2c(-c3ccccc3)c(Nc3ccccc3)nn2c1N`, for which the growth is 72.3% (inactive).

`COc1cccc(NC2=CC(=O)C(C)=C(C)C2=O)c1`: the growth is 49.8% (inactive).

In the case of `CCOC(=O)c1c(NC(=O)c2cccc(C(F)(F)F)c2)sc2cc(O)ccc12`, the growth is 81.3% (inactive).

Consider `O=C1NC(=C(Cl)Cl)/C(=N/S(=O)(=O)N2CCCCC2CC2(C(F)(F)F)N=N2)N1` (stereo not given), for which the growth is -59.3% (active).

Consider `CCOC(=O)c1csc(NC(=O)CSc2nc3sc4c(c3c(=O)n2-c2ccc(Cl)cc2)CCCC4)n1`, for which the growth was 93.3% (inactive).

Take `NC(=O)c1cc(-c2ccc3ncnc(N4CCc5cc(F)c(Cl)cc54)c3c2)cnc1N`: the growth is 19.1% (inactive).

Regarding `COc1cc(/C=C/C(=O)c2ccc(C(F)(F)F)cc2)ccc1Oc1nc(NCCO)nc(N2CCOCC2)n1`, the growth is 86.8% (inactive).

Turning to `COc1ccc(NC2=CC(=O)C(C)=C(C)C2=O)cc1`, the growth is 82.5% (inactive).

Turning to `CCN1CCN(S(=O)(=O)c2oc(-c3ccc(Cl)cc3)nc2C#N)CC1`, the growth is -63% (active).

`O=C1Nc2cc(Cl)ccc2/C1=C\c1ccc(OCc2ccc([N+](=O)[O-])cc2)cc1`: the growth is 66.9% (inactive).

As to `COc1cc2nc(-c3ccc(Cl)cc3)cc(OCCCNCC3CCCO3)c2cc1OC` (stereo not given), the growth was 45.1% (inactive).

Consider `O=C(N/N=C/c1ccco1)c1[nH]c2ccc(Br)cc2c1-c1ccccc1`, for which the growth was -39.7% (active).

Take `C#C[C@]1(O)CC[C@H]2[C@@H]3CC=C4c5sc(Nc6ccc(Cl)cn6)nc5CC[C@]4(C)[C@H]3CC[C@@]21C`: the growth was 67.7% (inactive).

Regarding `Cc1nc(-c2cc3ccccc3oc2=O)ccc1C(=O)/C=C/c1ccc(N2CCOCC2)cc1`, the growth is 61.4% (inactive).

Regarding `Clc1ccc2oc3c(OCCCn4ccnc4)c4ccccc4nc3c2c1`, the growth was 44% (inactive).

Consider `N#Cc1nc(-c2ccccc2)oc1N1CCC(CO)C1` (stereo not given), for which the growth was 97.8% (inactive).

With `COc1ccc(-c2nn3c(-c4ccccc4F)nnc3s2)cc1`, the growth is 20.2% (inactive).

On to `Nc1cc(-c2c[nH]c3ccc(Cl)cc23)nc2cc(-c3c[nH]c4ccc(Cl)cc34)nn12`, for which the growth was 28.8% (inactive).

Turning to `COc1cc(-c2nc3ccc(-c4nnc(SCC(=O)Nc5ccc(C(=O)/C=C/c6ccc(Cl)cc6)cc5)o4)cc3[nH]2)cc(OC)c1OC`, the growth was 92.6% (inactive).

Consider `CC(C)(C)Nc1nc2c(OCCc3ccccc3)cccn2c1-c1ccccc1Cl`, for which the growth is -13.4% (active).

For the compound `N#Cc1ccc(C(=O)CSc2nc(Nc3ccc(S(N)(=O)=O)cc3)c3ccccc3n2)cc1`, the growth is 99.8% (inactive).

Take `O=C(N/N=C/c1cccs1)c1[nH]c2ccc(Br)cc2c1-c1ccccc1`: the growth is -43.9% (active).

For `Fc1ccc(-c2cc3nc(C(Cl)Cl)nc(-c4ccccc4)n3n2)cc1`, the growth was 42.4% (inactive).

With `N/C(=N\c1nc2c(Br)cccc2s1)C(Br)Br`, the growth is -75.1% (active).

Take `COc1cc(OC)c(S(=O)(=O)NNC(=O)c2ccncc2)cc1C(=O)/C=C/c1ccc(C)cc1`: the growth is 84.9% (inactive).

In the case of `COc1ccc(/C=N/NC(=O)c2[nH]c3ccc(Br)cc3c2-c2ccccc2)o1`, the growth was -54.6% (active).

`CN1C(=O)N(c2ccccc2)C2N=C(N/N=C/c3ccccc3)SC21` (stereo not given): the growth was -12.3% (active).

Regarding `Cn1ccnc1C(=O)/C=C/c1ccc(NC(=O)Nc2ccccc2)cc1`, the growth was 11.9% (inactive).

The values are drawn from PubChem BioAssay (NCI).
